Assay results reported in PubChem BioAssay AID540256 (National Center for Advancing Translational Sciences (NCATS), 2011).
“And” between values parts separate entries of the source, which are not always exact repeats. Equal values may be shown once. Screen size: about 300,000 compounds; about 3,700 (1.2%) were called active. Inconclusive results (about 20%) are left out. The sample holds actives, similar compounds and a random draw of the others, so the mix is not that of the screen. Calls follow the shape of the full dose curve; tested in HEK293 cells.

Assay: qHTS for Inhibitors of binding or entry into cells for Lassa Virus; also: nearly all actives have a fitted effect of over 50% in size
Settings: Lassa virus pseudotype entry inhibition, cell reporter; series mostly up to 37.9 µM; activity change, negative = inhibition: at the top concentration
% is scaled to controls: 0 for no effect and ±100 for the full control effect; potency is read from the fitted curve at half-maximal effect.

Structure (SMILES) | Potency | activity change, negative = inhibition
COc1ccc(OC)c(NC(=O)c2sc3nc(C)cc(C)c3c2N)c1 | – | 4.31% [at 46.1 µM] (inactive)
Cc1ccc2nc(NC(=O)C3CSC4(C)CCC(=O)N34)sc2c1 (stereo unspecified) | – | 16.4% (inactive)
Cc1cccc(NC(=O)c2cccc(S(=O)(=O)N3CCCC3)c2)n1 | – | 12.1% (inactive)
COc1ccccc1NS(=O)(=O)c1ccc(C(=O)N2CCN(c3ccccc3O)CC2)cc1 | – | -21.8% (inactive)
Cc1ccc(S(=O)(=O)N2CCC(C(=O)NCCC3=CCCCC3)CC2)cc1C | – | -19.8% (inactive)
Cc1ccc(C(=O)NC(C)c2ccccc2)cc1Br (stereo unspecified) | 11.6 µM (active) | –
Cc1cc(S(=O)(=O)N2CCOCC2)ccc1OCC(=O)N1CCOCC1 | – | -0.783% (inactive)
COc1ccc(C(=O)N2CCN(c3ccc(C(C)=O)cc3F)CC2)cc1S(=O)(=O)NC1CC1 | – | -10.2% (inactive)
Cc1ccc(-c2csc(NC(=O)c3cccs3)n2)cc1 | – | 0.307% (inactive)
Nc1cccnc1Sc1ccccc1 | – | 6.71% (inactive)
NS(=O)(=O)c1ccc(NC(=O)COC(=O)C2(c3ccc(F)cc3)CCCC2)cc1 | – | -23.2% (inactive)
COc1cc(NC(=O)c2ccc(-c3csc(C)n3)cc2)c(OC)cc1Cl | – | 3.71% [at 46.1 µM] (inactive)
c1ccc2c(NC3C4CC5CC(C4)CC3C5)nc(N3CCOCC3)nc2c1 (stereo unspecified) | – | -20.9% (inactive)
CN(c1ccccc1)S(=O)(=O)c1cccc(NC(=O)Cc2ccc(Cl)cc2)c1 | 8.91 µM (active) | –
Cc1noc(C)c1/C=N/Nc1ccc2ccccc2n1 | – | -25.4% (inactive)
Cc1nn(-c2ccccc2)c(C)c1C(=O)OCC(=O)NC(=O)NC1CCCCC1 | – | -23% (inactive)
Cc1cc(C)cc(NC(=O)COc2coc(CN3CCN(c4ccccc4)CC3)cc2=O)c1 | – | -7.74% (inactive)
Cc1ccc(Nc2c(O)nc[nH]c2=O)cc1C | – | 29.7% [at 46.1 µM] (inactive)
CC(=O)Oc1cccc(N2C(=O)C3CC=C(Cl)CC3C2=O)c1 (stereo unspecified) | – | 24.4% (inactive)
CCOc1ccc(NC(=O)c2ncoc2-c2ccco2)cc1 | – | 20.4% [at 46.1 µM] (inactive)
Cc1ccc(N(CC(=O)NC2CCCCC2)C(=O)CCCC(=O)Nc2ccccn2)c(C)c1 | – | 1.25% (inactive)
COc1cccc(C(=O)OCc2cc(=O)oc3c(C)c(C)ccc23)c1OC | – | 1.76% (inactive)

Structure (SMILES) | Potency | activity change, negative = inhibition
Cc1oc2ncnc(N3CCCCC3)c2c1C(=O)N1CCN(c2cccc(Cl)c2)CC1 | – | -17.4% [at 46.1 µM] (inactive)
CC1CCCN(CC(=O)Nc2cc(Cl)ccc2Oc2ccccc2)C1 (stereo unspecified) | – | 9.3% [at 46.1 µM] (inactive)
CCCCCCCCn1c2c(c(=N)c3c1CCC3)CCCC2 | 5.62 µM (active) | –
CCCCCOC(=O)NCCOC(=O)Nc1ccc(C(=O)OCC)cc1 | 1.03 µM (active) | –
COc1ccc(-c2cc(-c3ccccc3)nc3c2COc2ccc(Cl)cc2-3)cc1 | – | 1.5% [at 46.1 µM] (inactive)
COCCn1c(SC(C)C(=O)NC2CC2)nnc1-c1cccc(C)c1 (stereo unspecified) | – | -8.47% [at 46.1 µM] (inactive)
NC1=NC(c2ccc([N+](=O)[O-])cc2)N(c2ccc(F)cc2)C(N)=N1 (stereo unspecified) | – | 28.8% [at 46.1 µM] (inactive)
O=C(Nc1ncccc1O)c1ccc(S(=O)(=O)N2CCCCCC2)cc1 | – | 10.4% (inactive)
Cc1ccc(-n2cnc3cc(C(=O)NCCC4=CCCCC4)ccc32)cc1Cl | – | 12.8% [at 46.1 µM] (inactive)
C=C(C)COc1ccc(-c2n[nH]c(C)c2-c2ccccc2OC)c(O)c1 | 7.08 µM (active) | –
Cc1cccc(NC(=S)N2CCC(C(=O)c3ccc(F)cc3)CC2)c1 | – | 1.61% [at 46.1 µM] (inactive)
CN(c1ccccc1)S(=O)(=O)c1cccc(NC(=O)Cc2c(F)cccc2Cl)c1 | 11.2 µM (active) | –
COc1ccc2nc(/N=C(\N)NC(=O)Nc3ccccc3)nc(C)c2c1 | – | 5.9% (inactive)
O=C(Oc1cccc(N2C(=O)C3C4c5ccccc5C(c5ccccc54)C3C2=O)c1)c1ccco1 (stereo unspecified) | 8.91 µM (active) | –
O=C(CC1Sc2ccccc2NC1=O)NNc1ccc(Cl)c(Cl)c1 (stereo unspecified) | – | -1.65% [at 46.1 µM] (inactive)
COc1cc(C(=O)CCc2ccc3c(c2)OCO3)cc(OC)c1OC | – | -0.612% [at 46.1 µM] (inactive)
O=C1C2C3C=CC(C3)C2C(=O)N1c1ncc([N+](=O)[O-])s1 (stereo unspecified) | – | 4.2% [at 46.1 µM] (inactive)
Cc1cccc(C(=O)N[C@H](C(=O)NCc2cccs2)C(C)C)c1 | – | 0.171% (inactive)
CC(Nc1nc(C(F)(F)F)nc2ccccc12)c1cccs1 (stereo unspecified) | – | -11.1% (inactive)
CCC(CC)C(=O)N1CCc2cc(OC)c(OC)cc2C1COc1ccc(F)cc1 (stereo unspecified) | – | -13.9% [at 46.1 µM] (inactive)
O=C(c1ccc(F)cc1)N1CCC(C(=O)N2CCN(S(=O)(=O)c3ccccc3Br)CC2)CC1 | – | -18.6% (inactive)
CC(Nc1ccc([N+](=O)[O-])cc1[N+](=O)[O-])c1ccccc1 (stereo unspecified) | – | 0.308% (inactive)

Structure (SMILES) | Potency | activity change, negative = inhibition
O=[N+]([O-])c1cc(Br)c(O)c(/C=N/Nc2nc3ccccc3s2)c1 | – | 12.3% [at 46.1 µM] (inactive)
O=C(Cc1c(Cl)cccc1Cl)NC1CC1 | – | 16.2% [at 46.1 µM] (inactive)
COc1ccc(Cl)cc1NC(=O)NCC1CCN(Cc2ccccc2F)CC1 | – | -5.4% [at 46.1 µM] (inactive)
CCOc1ccc2oc(C(=O)N(CC)CC(=O)Nc3ccc(NC(C)=O)cc3)c(C)c2c1 | – | -17.5% (inactive)
COc1cccc2c1C(=O)c1c(O)c3c(c(O)c1C2=O)CC(O)(C(C)=NNC(=O)c1ccc(Cl)c(Cl)c1)CC3OC1CC(N)C(O)C(C)O1 (stereo unspecified) | 0.398 µM (active) | –
COc1ccc(CCNCc2c(-c3ccccc3)n(C)c3ccccc23)cc1 | 8.91 µM (active) | –
CC[C@H]1CN2CCc3cc(OC)c(OC)cc3[C@@H]2C[C@@H]1C[C@H]1NCCc2cc(OC)c(OC)cc21 | 580 nM (active) and 184 nM (active) | –
c1ccc2c(c1)OCC(CNc1ncnc3nc[nH]c13)O2 (stereo unspecified) | – | 9.89% (inactive)
CCCCOc1ccc(-c2nnc(-c3ccco3)o2)cc1 | – | -15.9% (inactive)
O=C(CSc1nncs1)NC1CCCc2ccccc21 (stereo unspecified) | – | 14% [at 46.1 µM] (inactive)
COc1ccc(C(=O)Nc2ccccc2C(=O)NCc2ccco2)cc1 | – | -0.689% [at 46.1 µM] (inactive)
CN1C(c2ccc(F)cc2)=CS/C1=C(/C#N)c1nnc2n1-c1ccccc1SC2 | – | -0.937% [at 46.1 µM] (inactive)
COc1ccc(C(=O)Nc2ccccc2C(=O)N/N=C/c2ccc(O)c(OC)c2)cc1 | 0.355 µM (active) | –
COc1cc(NC(=O)CSc2ccc(-c3cccnc3)nn2)cc(OC)c1 | – | 2.53% (inactive)
CCCCN1C(=O)c2[nH]nc(-c3ccccc3O)c2C1c1cccc(OCc2ccccc2)c1 (stereo unspecified) | 1.58 µM (active) | –
O=C(NCCc1ccco1)c1ccc(OCc2cn3ccccc3n2)cc1 | – | -12.7% [at 46.1 µM] (inactive)
COc1ccc(C(=O)O/N=C(\N)Cc2ccc(Cl)cc2Cl)cc1OC | 20 µM (active) | –
Cc1sc2ncnc(N3CCC(C(=O)NNC(=O)c4ccc(F)cc4)CC3)c2c1C | – | -25.3% (inactive)
CC1=CCC2C(=O)N(c3cccc(C(=O)NC(C)c4ccccc4)c3)C(=O)C2C1 (stereo unspecified) | – | -2.44% (inactive)
CCS(=O)(=O)Nc1ccc(C2=NN(S(=O)(=O)c3ccc(F)cc3)C(c3ccco3)C2)cc1 (stereo unspecified) | 7.3 µM (active) | –
CC(C)(C)OC(=O)N/N=C/c1cn(-c2ccccc2)nc1-c1cccnc1 | – | -13.6% [at 46.1 µM] (inactive)
Cc1cccc(Cn2c(N3CCN(c4ccccc4)CC3)nc3c2c(=O)n(C)c(=O)n3C)c1 | 5.8 µM (active) | –

Structure (SMILES) | Potency | activity change, negative = inhibition
O=C(c1c(Cl)nc2sccn12)N1CCCc2ccccc21 | – | 13% (inactive)
COc1ccc(CNC(=O)/C(C#N)=C/c2cccc(OC)c2OC)cc1 | 3.55 µM (active) | –
COc1ccc2c(c1)C(=O)Nc1cc(Cl)ccc1N2 | – | 24.4% (inactive)
COCOCCn1cc(CN2CCS(=O)(=O)N(Cc3ccc(-c4cccc(N(C)C)c4)cc3)C(CC(C)C)C2=O)nn1 (stereo unspecified) | – | 6.61% [at 46.1 µM] (inactive)
COC(=O)c1cnc(N2CCN(c3ccccc3OC)CC2)c2ccccc12 | – | -11.8% [at 46.1 µM] (inactive)
CCC(=O)c1cn(CCOc2ccccc2OC)c2ccccc12 | – | -26.8% (inactive)
O=C(O)c1cnn2c(C(F)(F)F)cc(-c3ccccc3)nc12 | – | 4.58% (inactive)
CCOC(=O)C(C)Sc1nc2ccccc2c(=O)n1CC1CCCCC1 (stereo unspecified) | – | -2.75% (inactive)
O=C(COc1cccnc1[N+](=O)[O-])Nc1ccc(Cl)cc1F | – | -13.2% [at 46.1 µM] (inactive)
COc1cccc(NC(=O)C/C(C)=N/NC(=O)C2CCCCC2)c1 | – | 2.41% (inactive)
Cc1nn(-c2ccc(N3CCCCC3)nn2)c(C)c1CCC(=O)NCc1ccc(F)cc1 | – | -18.5% [at 46.1 µM] (inactive)
Cc1cccnc1CCNC(=O)C1CCC(=O)N(Cc2cccc(F)c2)C1 (stereo unspecified) | – | -1.79% (inactive)
COC(=O)C=C[C@H]1c2ccccc2[C@@H](OC)[C@@H]1C | – | -0.222% [at 14.3 µM] (inactive)
Cc1cc(C)cc(NC(=O)NC2CCCCCCC2)c1 | – | -5.73% [at 46.1 µM] (inactive)
COC(=O)c1sc(N2CCN(Cc3ccccc3)CC2)nc1N | – | -10.1% [at 46.1 µM] (inactive)
CNC(=S)N1CCN(c2ccccn2)CC1 | – | 5.69% (inactive)
COc1ccc2nc(N3C(=O)C(O)=C(C(=O)c4ccco4)C3c3ccco3)sc2c1 (stereo unspecified) | – | 3.18% (inactive)
Cc1cccc(N2CCN(C(=O)c3cc4c(=O)[nH]c5ccccc5c4n3C)CC2)c1C | – | 3.45% (inactive)
CC(Sc1nncn1C)C(=O)NCCC1=CCCCC1 (stereo unspecified) | – | 16.2% [at 46.1 µM] (inactive)
CCNC(=O)CCc1nc(-c2ccc(C(C)(C)C)cc2)no1 | 11.2 µM (active) | –
Cc1ccc(C(=O)Nc2ccc(NC(=O)c3cccs3)cc2)c(C)c1 | – | -6.7% (inactive)
COC(=O)Cc1nc2c(N)nc(N)nc2[nH]c1=O | – | -1.05% [at 46.1 µM] (inactive)

Structure (SMILES) | Potency | activity change, negative = inhibition
O=c1[nH]c(NCCO)nnc1Cc1ccc(Cl)cc1 | – | 4.68% (inactive)
Cc1cc(C)c(S(=O)(=O)NCC(c2ccc3c(c2)OCO3)N2CCOCC2)c(C)c1 (stereo unspecified) | – | -16.8% (inactive)
CCc1ccc(C(=O)C(C)OC(=O)CN2C(=O)NC3(CCCC3)C2=O)cc1 (stereo unspecified) | – | 12% (inactive)
CN(C)c1nc(NN)nc(Nc2ccc(F)cc2)n1 | – | -28% (inactive)
Cc1ccc(-c2nnc(-c3ccc(NC(=O)c4cccs4)cc3)o2)cc1 | 7.3 µM (active) | –
O=C(Nc1ccc(O)cc1)c1ccc(NC(=O)c2ccco2)cc1 | – | 18.5% (inactive)
CSCCC(NS(=O)(=O)c1ccccc1F)C(=O)N1CC=C(c2ccccc2)CC1 (stereo unspecified) | – | 4.87% (inactive)
CCOc1ccccc1CNC(=O)c1cnc2c(-c3ccc(OCC)c(OCC)c3)c(C)nn2c1C | – | -2.1% [at 46.1 µM] (inactive)
Nc1ncnc2c1cnn2C1CC(O)C(CO)O1 (stereo unspecified) | – | -5.6% [at 46.1 µM] (inactive)
O=c1c2c(nc3nc[nH]n13)CCC2 | – | 9.91% (inactive)
O=C(Nc1nc2ccc([N+](=O)[O-])cc2s1)c1ccncc1 | – | 27.1% [at 46.1 µM] (inactive)
COc1ccc(C(C(=O)NC2CCCCC2)N(C(=O)c2snc(C(N)=O)c2N)c2ccccc2OC)cc1 (stereo unspecified) | 10 µM (active) | –
C/C(=N\NC(=O)Cc1ccc(F)cc1)c1ccc(F)cc1 | – | 0.896% (inactive)
Cc1ccc(CNC(=O)COc2ccc(S(=O)(=O)NC(C)C)cc2)cc1 | – | -27.2% (inactive)
COC(=O)c1ccc(C(=O)OC)c(NC(=S)N2CCN(c3cc(Cl)ccc3C)CC2)c1 | 4.47 µM (active) | –
CCOC(=O)N1CCN(C(=O)C2CCCN(c3ncnc4c3sc3cccc(F)c34)C2)CC1 (stereo unspecified) | – | 17.2% [at 46.1 µM] (inactive)
CCn1c(/C=C/c2ccc([N+](=O)[O-])o2)nc2ccccc2c1=O | 3.66 µM (active) | –
CC(=O)c1ccc(OCCCC(=O)Nc2ccc(C)c(S(=O)(=O)N3CCOCC3)c2)cc1 | – | -15.1% (inactive)
